# PMC5540273 (PLoS ONE, 2017)
# Read-outs that look alike come from different tables or passages of the source.
# Key:
# Settings in all cases: n = 1
# HUNK = tested on: HUNK
# ICK = tested on: ICK
# IGF1R = tested on: IGF1R
# IKK-alpha = tested on: T1, IKK-alpha
# T1 construct: gene CHUK
# IKK-beta = tested on: T2, IKK-beta
# T2 construct: gene IKBKB
# IKK-epsilon = tested on: T3, IKK-epsilon
# T3 construct: gene IKBKE
# INSRR = tested on: INSRR
# INSR = tested on: INSR
# IRAK1 = tested on: IRAK1
# IRAK3 = tested on: IRAK3
# IRAK4 = tested on: IRAK4
# ITK = tested on: ITK
# [1] = tested on: JAK1(JH1domain-catalytic)
# [2] = tested on: JAK1(JH2domain-pseudokinase)
# [3] = tested on: JAK2(JH1domain-catalytic)
# [4] = tested on: JAK3(JH1domain-catalytic)
# JNK1 = tested on: T4, JNK1
# T4 construct: gene MAPK8
# JNK2 = tested on: T5, JNK2
# T5 construct: gene MAPK9
# JNK3 = tested on: T6, JNK3
# T6 construct: gene MAPK10
# KIT-autoinhibited = tested on: KIT-autoinhibited
# [5] = concentration: 1 μM, replicates: in singlicate
# 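Further: KINOMEscan kinase panel screen.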
structure (smiles),measurement,setting,value
Cc1ccc(NC(=O)Nc2cccc(C(F)(F)F)c2)cc1 [GSK955403],%Inh,HUNK; 1 µM,0%
same,%Inh,ICK; 1 µM,0%
same,%Inh,IGF1R; 1 µM,0%
same,%Inh,IKK-alpha; 1 µM,0%
same,%Inh,IKK-beta; 1 µM,0%
same,%Inh,IKK-epsilon; 1 µM,0%
same,%Inh,INSRR; 1 µM,0%
same,%Inh,INSR; 1 µM,0%
same,%Inh,IRAK1; 1 µM,0%
same,%Inh,IRAK3; 1 µM,100%
same,%Inh,IRAK4; 1 µM,0%
same,%Inh,ITK; 1 µM,12%
same,%Inh,[1]; 1 µM,0%
same,%Inh,[2]; 1 µM,12%
same,%Inh,[3]; 1 µM,0%
same,%Inh,[4]; 1 µM,0%
same,%Inh,JNK1; 1 µM,58%
same,%Inh,JNK2; 1 µM,26%
same,%Inh,JNK3; 1 µM,46%
same,%Inh,KIT-autoinhibited; 1 µM,3%
COc1cccc(NC(=O)NC2CCN(c3ccnc(Nc4ccc(F)cc4)n3)C2)c1 (stereo not drawn) [GSK1379721],%Inh,HUNK; [5],13%
same,%Inh,ICK; [5],25%
same,%Inh,IGF1R; [5],0%
same,%Inh,IKK-alpha; [5],0%
same,%Inh,IKK-beta; [5],0%
same,%Inh,IKK-epsilon; [5],15%
same,%Inh,INSRR; [5],0%
same,%Inh,INSR; [5],14%
same,%Inh,IRAK1; [5],12%
same,%Inh,IRAK3; [5],0%
same,%Inh,IRAK4; [5],12%
same,%Inh,ITK; [5],0%
same,%Inh,[1]; [5],7%
same,%Inh,[2]; [5],0%
same,%Inh,[3]; [5],20%
same,%Inh,[4]; [5],0%
same,%Inh,JNK1; [5],0%
same,%Inh,JNK2; [5],4%
same,%Inh,JNK3; [5],0%
same,%Inh,KIT-autoinhibited; [5],0%
COc1cc2ncnc(Nc3ccc4nc(-c5ccccc5)[nH]c4c3)c2cc1OC.Cl [GW282450],%Inh,HUNK; [5],0%
same,%Inh,ICK; [5],4%
same,%Inh,IGF1R; [5],6%
same,%Inh,IKK-alpha; [5],0%
same,%Inh,IKK-beta; [5],0%
same,%Inh,IKK-epsilon; [5],0%
same,%Inh,INSRR; [5],0%
same,%Inh,INSR; [5],94.3%
same,%Inh,IRAK1; [5],25%
same,%Inh,IRAK3; [5],0%
same,%Inh,IRAK4; [5],13%
same,%Inh,ITK; [5],14%
same,%Inh,[1]; [5],6%
same,%Inh,[2]; [5],0%
same,%Inh,[3]; [5],0%
same,%Inh,[4]; [5],0%
same,%Inh,JNK1; [5],18%
same,%Inh,JNK2; [5],26%
same,%Inh,JNK3; [5],19%
same,%Inh,KIT-autoinhibited; [5],0%
Cc1csc(-c2nc(Nc3ccncc3)c3ccccc3n2)n1 [GW869640],%Inh,HUNK; [5],0%
same,%Inh,ICK; [5],33%
same,%Inh,IGF1R; [5],14%
same,%Inh,IKK-alpha; [5],48%
same,%Inh,IKK-beta; [5],41%
same,%Inh,IKK-epsilon; [5],0%
same,%Inh,INSRR; [5],11%
same,%Inh,INSR; [5],2%
same,%Inh,IRAK1; [5],12%
same,%Inh,IRAK3; [5],0%
same,%Inh,IRAK4; [5],0%
same,%Inh,ITK; [5],11%
same,%Inh,[1]; [5],0%
same,%Inh,[2]; [5],74%
same,%Inh,[3]; [5],53%
same,%Inh,[4]; [5],9%
same,%Inh,JNK1; [5],54%
same,%Inh,JNK2; [5],16%
same,%Inh,JNK3; [5],15%
same,%Inh,KIT-autoinhibited; [5],24%
Cn1cncc1-c1ccc2ncnc(Nc3ccc(OCc4ccccc4)cc3)c2c1 [GW320571],%Inh,HUNK; [5],0%
same,%Inh,ICK; [5],0%
same,%Inh,IGF1R; [5],24%
same,%Inh,IKK-alpha; [5],0%
same,%Inh,IKK-beta; [5],0%
same,%Inh,IKK-epsilon; [5],0%
same,%Inh,INSRR; [5],22%
same,%Inh,INSR; [5],3%
same,%Inh,IRAK1; [5],11%
same,%Inh,IRAK3; [5],3%
same,%Inh,IRAK4; [5],2%
same,%Inh,ITK; [5],14%
same,%Inh,[1]; [5],18%
same,%Inh,[2]; [5],22%
same,%Inh,[3]; [5],0%
same,%Inh,[4]; [5],0%
same,%Inh,JNK1; [5],18%
same,%Inh,JNK2; [5],6%
same,%Inh,JNK3; [5],4%
same,%Inh,KIT-autoinhibited; [5],0%
CS(=O)(=O)c1ccc(-c2c(-c3ncn[nH]3)sc(N3CCOCC3)c2C#N)cc1,%Inh,HUNK; [5],0%
same,%Inh,ICK; [5],0%
same,%Inh,IGF1R; [5],7%
same,%Inh,IKK-alpha; [5],36%
same,%Inh,IKK-beta; [5],29%
same,%Inh,IKK-epsilon; [5],24%
same,%Inh,INSRR; [5],15%
same,%Inh,INSR; [5],0%
same,%Inh,IRAK1; [5],0%
same,%Inh,IRAK3; [5],100%
same,%Inh,IRAK4; [5],0%
same,%Inh,ITK; [5],6%
same,%Inh,[1]; [5],0%
same,%Inh,[2]; [5],56%
same,%Inh,[3]; [5],0%
same,%Inh,[4]; [5],2%
same,%Inh,JNK1; [5],25%
same,%Inh,JNK2; [5],0%
same,%Inh,JNK3; [5],0%
same,%Inh,KIT-autoinhibited; [5],49%
O=C(Nc1n[nH]c2nc(-c3nccs3)c(Br)cc12)C1CCCC1 [SB-742609],%Inh,HUNK; [5],0%
same,%Inh,ICK; [5],85%
same,%Inh,IGF1R; [5],21%
same,%Inh,IKK-alpha; [5],28%
same,%Inh,IKK-beta; [5],27%
same,%Inh,IKK-epsilon; [5],0%
same,%Inh,INSRR; [5],32%
same,%Inh,INSR; [5],9%
same,%Inh,IRAK1; [5],38%
same,%Inh,IRAK3; [5],0%
same,%Inh,IRAK4; [5],39%
same,%Inh,ITK; [5],24%
same,%Inh,[1]; [5],16%
same,%Inh,[2]; [5],0%
same,%Inh,[3]; [5],23%
same,%Inh,[4]; [5],0%
same,%Inh,JNK1; [5],38%
same,%Inh,JNK2; [5],27%
same,%Inh,JNK3; [5],17%
same,%Inh,KIT-autoinhibited; [5],16%
COC(=O)c1c(-c2ccccc2)c2cc(OC)ccc2c(=O)n1Cc1ccccc1,%Inh,HUNK; [5],0%
same,%Inh,ICK; [5],0%
same,%Inh,IGF1R; [5],0%
same,%Inh,IKK-alpha; [5],5%
same,%Inh,IKK-beta; [5],4%
same,%Inh,IKK-epsilon; [5],0%
same,%Inh,INSRR; [5],9%
same,%Inh,INSR; [5],0%
same,%Inh,IRAK1; [5],11%
same,%Inh,IRAK3; [5],12%
same,%Inh,IRAK4; [5],10%
same,%Inh,ITK; [5],9%
same,%Inh,[1]; [5],10%
same,%Inh,[2]; [5],0%
same,%Inh,[3]; [5],0%
same,%Inh,[4]; [5],0%
same,%Inh,JNK1; [5],66%
same,%Inh,JNK2; [5],68%
same,%Inh,JNK3; [5],85%
same,%Inh,KIT-autoinhibited; [5],6%
Cc1ccccc1-n1cnc2c(N)ncnc21 [SKF-97510],%Inh,HUNK; [5],1%
same,%Inh,ICK; [5],0%
same,%Inh,IGF1R; [5],0%
same,%Inh,IKK-alpha; [5],0%
same,%Inh,IKK-beta; [5],0%
same,%Inh,IKK-epsilon; [5],0%
same,%Inh,INSRR; [5],0%
same,%Inh,INSR; [5],0%
same,%Inh,IRAK1; [5],0%
same,%Inh,IRAK3; [5],0%
same,%Inh,IRAK4; [5],0%
same,%Inh,ITK; [5],1%
same,%Inh,[1]; [5],5%
same,%Inh,[2]; [5],0%
same,%Inh,[3]; [5],0%
same,%Inh,[4]; [5],0%
same,%Inh,JNK1; [5],0%
same,%Inh,JNK2; [5],0%
same,%Inh,JNK3; [5],0%
same,%Inh,KIT-autoinhibited; [5],0%
